Bioassay records as filed in PubChem.
Rows were chosen to be rich in hits. Some 21% of all compounds tested hit in one or more screens of this group.
Pf growth 96h = Primary qHTS for delayed death inhibitors of the malarial parasite plastid, 96 hour incubation. P. falciparum luciferase reporter growth, 96 h. Potency, µM (series often up to 28.7 µM), hits mostly inhibitors. actives 6.9% (n = 320,000)
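Compounds incubated with erythrocytes infected by luciferase-expressing P. falciparum (2% hematocrit, 0.05% parasitemia final) for 96 hours, 37 C in 5% CO2. Growth inhibition scored as decreased luciferase luminescence.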
Shiga toxin inh = A qHTS for Small Molecule Inhibitors of Shiga Toxin | inhibition, % at 38.7 µM | Vero cells, Shiga toxin protein synthesis inhibition reporter | actives 9.2% (n = 290,000); in the data active = inhibition mostly above about 28%, no sharp cut-off; inactive = mostly below about 43%
HCV inh = qHTS Assay for Inhibitors of Hepatitis C Virus (HCV) | Huh7.5.1 HCVcc-Cre infection, luciferase reporter, 44 h | Potency, µM (top dose mostly 41.8 µM), usual class: inhibitors | actives 3.4% (n = 340,000) | AID 651820, 2012
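Luciferase read-out (15 sec integration) after a 15 min room-temperature substrate step quantifies HCVcc-Cre infection. Cells, 1,000 per well, had compound added 4 h post-plating, then virus at ~0.5 moi, and were cultured 44 h.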
Cycloheximide cs = Cycloheximide Counterscreen for Small Molecule Inhibitors of Shiga Toxin. actives 12% (n = 300,000). AID 2314, 2010. cell reporter, cycloheximide protein synthesis inhibition counterscreen. max response, %; in the data active = max response mostly above about 13%, no sharp cut-off; inactive = mostly below about 14%; also: read at 38.3 µM for the half of the compounds with a filed dose
HCMV antiviral = qHTS Assay for inhibitors of the human cytomegalovirus (HCMV); activity change, negative = inhibition, % at 57.5 µM; actives 4.5% (n = 410,000); HFF cells, HCMV-luciferase reporter, 72 h; stronger effect = lower value; in the data active = activity change below about -60%; inconclusive = no clear call, values can overlap the other calls; inactive = above about -39%
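Luciferase read-out from HCMV-luciferase-infected HFFs (MOI 1 PFU/cell) 72 h post infection at 37C; compounds added after 16 h cell attachment; activity normalized between buffer-only basal and Salinomycin (10uM) inhibitor controls.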
Pf growth 48h = Primary qHTS for delayed death inhibitors of the malarial parasite plastid, 48 hour incubation; P. falciparum luciferase growth in erythrocytes, 48 h; AID 504832, 2011; actives 5.9% (n = 310,000); Potency, µM (series often up to 28.7 µM), actives largely listed as inhibitors
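Parasite viability was followed by luminescence of a genomically integrated firefly luciferase. Cultures held 0.1% parasitemia at 2% hematocrit (final), incubated under 5% CO2 at 37 C.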
Hits are given with their value. Unless noted, calls follow the shape of the dose curve; as a rule, active = well fitted inhibition curve with a large enough effect; inconclusive = small, poorly fitted or top-dose-only effect, or another doubt; inactive = no such curve, though single readings can be large or run the other way.

CCCCOc1cccc(C2/C(=C(/O)c3ccc4c(c3)CC(C)O4)C(=O)C(=O)N2CCN2CCOCC2)c1 (stereo unspecified) was read as Pf growth 96h inactive, Shiga toxin inh inactive, HCV inh inactive, Cycloheximide cs inactive, HCMV antiviral inactive and Pf growth 48h inactive.
`O=C(CN1CCN(C(C(=O)Nc2ccc(Cl)cc2C(F)(F)F)c2ccccc2)CC1)NC1CC1` (stereo unspecified) gave Pf growth 96h 4.15µM, HCV inh inactive, HCMV antiviral inactive and Pf growth 48h 3.29µM.
`CN(C)C(CNC(=O)c1coc2ccccc2c1=O)c1ccccc1` (stereo unspecified) gave Pf growth 96h inactive, Shiga toxin inh inactive, HCV inh inactive, Cycloheximide cs inactive, HCMV antiviral inactive and Pf growth 48h inactive.
Screening O=C(CCc1ccc(S(=O)(=O)NCCc2ccccc2)cc1)Nc1ccc2c(c1)OCO2 returned Shiga toxin inh inactive, HCV inh inconclusive, Cycloheximide cs inactive, HCMV antiviral inactive and Pf growth 48h inconclusive.
`CCOC(=O)c1c(-c2ccc(F)cc2)csc1NC(=O)C1CCCO1` (stereo unspecified) gave Pf growth 96h inactive, Shiga toxin inh inactive, HCV inh inactive, Cycloheximide cs inactive, HCMV antiviral -60.3 and Pf growth 48h inactive.
Screening Cc1ccc(C)c(N(CC(=O)Nc2ccc(-c3nc4ccc(C)cc4s3)cc2)S(C)(=O)=O)c1 returned Pf growth 96h inactive, Shiga toxin inh 80, HCV inh inconclusive, Cycloheximide cs 28, HCMV antiviral inactive and Pf growth 48h inconclusive.
COc1ccc(S(=O)(=O)N2CC(O)C[C@H]2C(=O)OCC(=O)N2CCCCCC2)cc1 (stereo partly specified) was read as Pf growth 96h inactive, Shiga toxin inh inactive, HCV inh inactive, Cycloheximide cs inactive, HCMV antiviral inactive and Pf growth 48h inactive.
`O=C1Nc2cc(C(=O)N3CCOCC3)ccc2S/C1=C\c1ccccc1` gave Pf growth 96h inactive, Shiga toxin inh inactive, HCV inh inactive, Cycloheximide cs inactive, HCMV antiviral inconclusive and Pf growth 48h inconclusive.
C=C(C)C(=O)Nc1nnc(-c2ccccc2C)s1 was read as Pf growth 96h inactive, Shiga toxin inh inactive, HCV inh inactive, Cycloheximide cs 33.6, HCMV antiviral inactive and Pf growth 48h inactive.
CCOC(=O)/C(=C\c1cccnc1)C(=O)c1cc(C(C)=O)c(Nc2ccccc2)s1 was read as Shiga toxin inh inactive, HCV inh inconclusive, Cycloheximide cs inactive and Pf growth 48h inconclusive.
`O=C(C1CC1)N1CCc2cc(S(=O)(=O)N3CCCc4ccccc43)ccc21` gave Pf growth 96h inconclusive, Shiga toxin inh inactive, HCV inh inactive, Cycloheximide cs inactive, HCMV antiviral -68 and Pf growth 48h inconclusive.
For Cc1ccc(/C=N/N=C/c2ccc(C)cc2)cc1 the results were Pf growth 96h inconclusive, Shiga toxin inh 74, HCV inh inactive, Cycloheximide cs 37, HCMV antiviral inactive and Pf growth 48h inconclusive.
Nc1nc(CN2CCN(c3ccccc3)CC2)nc(Nc2ccc(Cl)cc2)n1 was read as Pf growth 96h inactive, Shiga toxin inh inactive, HCV inh 12.6µM, Cycloheximide cs inactive, HCMV antiviral -65.2 and Pf growth 48h inconclusive.
Cc1ccc2c(c1)c1c(c(=O)n(Cc3ccccc3)c(=O)n1CC(=O)Nc1ccccc1F)n2C was read as HCMV antiviral inactive.
Screening O=C(/C=C/c1ccc(Cl)c(Cl)c1)NC1=NCCS1 returned Pf growth 96h inactive, Shiga toxin inh 79.1, HCV inh inactive, Cycloheximide cs 34.7, HCMV antiviral inactive and Pf growth 48h inactive.
Screening CC(=O)Nc1nc2ccccc2n1CCOc1ccccc1Cl returned Pf growth 96h inactive, Shiga toxin inh inactive, HCV inh inactive, Cycloheximide cs inactive, HCMV antiviral inactive and Pf growth 48h 3.7µM.
For CCOc1ccc(-n2c(C)cc(C(=O)CCl)c2C)cc1 the results were Pf growth 96h inconclusive, Shiga toxin inh inactive, HCV inh inconclusive, Cycloheximide cs inactive, HCMV antiviral -92 and Pf growth 48h inactive.
`Cc1ccc(C)c(N2CCN(C(=O)Cc3ccc(-n4c(=O)[nH]c5ccsc5c4=O)cc3)CC2)c1` gave Pf growth 96h inactive, Shiga toxin inh inactive, HCV inh inactive, Cycloheximide cs inactive, HCMV antiviral inactive and Pf growth 48h inactive.
For CC(C)CN(CCNC(=O)c1cn(C)c2ccc(S(=O)(=O)N3CCCC3)cc2c1=O)CC(C)C the results were Pf growth 96h 9.3µM, Shiga toxin inh inactive, HCV inh inactive, Cycloheximide cs inactive, HCMV antiviral inactive and Pf growth 48h inactive.
